Compounds with a hit are over-represented: about 13% of the library has one in this group of screens.
RAM network inh = blocks the yeast RAM network. S. cerevisiae dse1pr::URA3 reporter, 5-FOA growth OD615, 2 d; analog-sensitive cbk1-as2 kinase mutant strain. AID 868. inhibition, % at 50 µM. 190,000 compounds, 1.8% hits;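 active = inhibition above a set limit, 3 SD over mean compound inhibition, cut at about 8.4% in these data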;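 also: 0% = DMSO-only wells with no growth and 100% = 10 µM 1-NA-PP1 full growth; inhibition rescues growth on 5-FOA so higher OD means more RAM inhibition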
CHOP inh = CHOP inhibition in unfolded protein response. 220,000 compounds, 3.8% hits. AID 2732. inhibition, % at 10 µM. CHO-K1 CHOP-promoter luciferase, tunicamycin-induced, 15-18 h;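 active = compounds that reduced the stress-induced luciferase reporter signal by more than about 70% of percent inhibition, limit read from the data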;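 also: 0% = tunicamycin plus vehicle and 100% = wells without tunicamycin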
WT yeast gro inh = growth inhibition of WT yeast, mitochondrial fusion screen | mitochondrial fusion phenotypic screen, WT strain | inhibition, % at 10 µM | 190,000 compounds, 2.1% hits | AID 1362; in the data active = inhibition above about 58%; tested in S. cerevisiae
L major viab = reduces viability of Leishmania major promastigotes | AID 1063 | resazurin fluorescence viability | 200,000 compounds, 9% hits | inhibition, % at 10 µM; in the data active = inhibition above about 50%;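 also: promastigotes grown with compound for 44 hours at 28 °C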
Active calls of the source: *; nt = no result given.

SMILES	RAM network inh	CHOP inh	WT yeast gro inh	L major viab
CCN(CC)c1nc2cc(C)ccc2cc1/C=C(\C#N)C(N)=O	2	48	5	17
CCCCOC(=O)Nc1nnc(Cc2ccc(Cl)cc2)s1	3	1	9	-9
Cc1ccc(-c2nnc(Nc3ccc(CC(N)=O)cc3)c3ccccc23)cc1	-1	37	20	10
O=C(Nc1cccnc1)c1ccccc1F	1	8	12	-3
CN(C)CC(=O)c1ccc(-c2ccccc2)cc1	1	27	-7	86*
O=C(O)CCCSc1nccn1-c1ccccc1	0	4	12	0
CC(=NCC1CCNCC1)C1=C(O)CC(C)(C)CC1=O	-1	78*	-2	0
CCOc1ccccc1NC(=O)Nc1ccc(CC#N)cc1	nt	-11	nt	nt
Cc1csc(C(C)N(C)C(=O)CCc2nnc(CCc3ccccc3)o2)n1 (centres undefined)	-1	-9	-17	-8
NC(=O)c1c(/N=C/c2cccnc2)sc2c1CCCC2	nt	-4	nt	nt
CCCn1c(=N)n(CC(O)COc2cccc(C)c2)c2ccccc21 (centres undefined)	-1	13	8	96*
COc1cc(OC)cc(C(=O)Nc2c(C)nn(-c3ccccc3)c2C)c1	0	-4	-2	-6
Cc1ccc(/C=C/C(=O)N2CCN(c3cccc(C(F)(F)F)c3)CC2)cc1	6	66	-3	-5
Fc1ccc2c(c1)C1C=CCC1C(c1cc3c(cc1Br)OCO3)N2 (centres undefined)	1	70	18	12
COc1ccc(F)cc1C(=O)C1CCCN(Cc2ccc3c(c2)OCCO3)C1 (centres undefined)	2	7	9	104*
OCCN1CCN(c2nc(-c3ccccc3)c3cc(Cl)ccc3n2)CC1	0	39	7	10
COc1ccc(S(=O)(=O)N2CCC(C(=O)N3CCc4ccccc4C3)CC2)cc1Cl	6	49	16	96*
O=S1(=O)CCN(Cc2cccc(C(F)(F)F)c2)CC1	0	3	1	-4
Cn1c(-c2ccc(F)cc2)cnc1NCc1ccc(C#N)cc1	0	10	7	92*
Cc1ccc(N/N=C/c2cccnc2)cc1	0	40	35	76*
O=C1c2cccc3cccc(c23)C(=O)N1CC1CCN(CC(O)COCc2ccc3c(c2)OCO3)CC1 (centres undefined)	-2	36	33	90*
Cc1ccc(C)c(OCC(=O)N/N=C/c2c(C)nn(-c3ccccc3)c2Cl)c1	3	83*	25	7
CCN1c2ccccc2N(C)C1(C)c1ccccc1 (centres undefined)	3	32	33	99*
CCc1ccccc1OCCCCCNCCO	2	57	18	92*
CC(=O)c1sc2nc(CSc3nnnn3-c3ccccc3)[nH]c(=O)c2c1C	2	-10	-18	4
SMILES	RAM network inh	CHOP inh	WT yeast gro inh	L major viab
C=CCNC(=S)NS(=O)(=O)c1cccs1	0	-5	-4	-9
O=C(CCC1CCCN(C(=O)c2ccncc2)C1)NCc1ccc(F)c(F)c1 (centres undefined)	0	-4	6	1
COc1ccc(-c2noc(-c3ccccc3C(=O)Nc3cccnc3)n2)cc1	2	9	-13	22
CN(c1ccccc1C(=O)Nc1ccc(S(=O)(=O)N2CCOCC2)cc1)S(=O)(=O)c1ccccc1	2	22	-6	91*
COc1ccc(CN2CCCC(CNC(=O)c3ccc(F)cc3)C2)c(F)c1 (centres undefined)	0	-2	0	89*
CC(=O)N1CC(=O)N(Cc2ccccc2)/C(=C/c2ccccc2)C1=O	3	21	-26	-4
COc1ccc(/C=C/CN2CCN(Cc3cccc(OC)c3)C(CCO)C2)cc1 (centres undefined)	-1	19	7	93*
CSc1ccccc1NC(=O)CN(C)Cc1ccc(Br)cc1	0	80*	58	-1
CC(C)Nc1ccc(C(CC(N)=O)NC(=O)Cc2ccc(Br)cc2)cc1[N+](=O)[O-] (centres undefined)	nt	-15	nt	nt
COc1ccc(CCN(C(=S)Nc2ccccc2)C2CC(=O)N(c3ccccc3)C2=O)cc1 (centres undefined)	3	43	6	-1
C=CCN(CC=C)CC(O)Cn1c2ccccc2c2ccccc21 (centres undefined)	2	59	31	26
CC1=C(O)C(=O)OC1c1c(Cl)cccc1Cl (centres undefined)	nt	8	nt	nt
COC(=O)c1scc(C)c1NC(=O)C1CCCCC1	3	-8	4	19
O=C(CCC1CCCN(Cc2ccncc2)C1)NCc1ccc(F)c(F)c1 (centres undefined)	2	38	4	92*
O=C(/C=C(\c1ccc(Cl)cc1)n1cncn1)c1ccc(Cl)cc1	5	5	-5	74*
COC(=O)c1sccc1NC(=O)C1CC1	nt	4	nt	nt
Cc1cccc(OCC(O)CN2C(C)(C)CC(O)CC2(C)C)c1 (centres undefined)	0	15	1	-3
O=C1N(Cc2cccnc2)C[C@@H]2C[C@@H](c3ccc4nsnc4c3)N3CCC[C@@]123	2	3	4	-2
CCOc1ccc(S(=O)(=O)Nc2nc3ccccc3nc2-n2ccc(=NC(=O)c3cccs3)cc2)cc1	6	7	4	-1
Cc1ccc(C)c(OCC(=O)Nc2nc3ccc([N+](=O)[O-])cc3s2)c1C	1	80*	51	-4
CCOc1cc2c(cc1OCC)C(c1ccccc1)N(c1ccccc1)C(=O)C2 (centres undefined)	0	13	18	81*
CCCCCCCCCC(=O)N/N=C(\C)c1cccnc1	-2	13	41	1
O=C(NCCc1c[nH]c2ccccc12)c1cnccn1	2	-9	-15	-9
CC1C/C(=N\NC(=S)NCc2ccccc2)CC(C)(C)C1 (centres undefined)	1	56	64*	99*
CCc1ccc2ncc(S(=O)(=O)c3ccc(C)c(C)c3)c(N3CCCC3)c2c1	0	18	72*	30
SMILES	RAM network inh	CHOP inh	WT yeast gro inh	L major viab
OCC1(CCOc2ccccc2)CCN(Cc2ccc3cccc(F)c3n2)CC1	2	16	-2	82*
C/C(=N\Nc1cccc([N+](=O)[O-])c1)c1cc(F)ccc1O	nt	35	nt	nt
CN1CCN(c2ccc(CNS(=O)(=O)Cc3cccc(C(F)(F)F)c3)cc2)CC1	nt	27	nt	nt
COc1ccccc1-n1cc(C(=O)c2cc(Cl)ccc2O)cc(C#N)c1=O	9.7*	19	-14	18
COc1ccccc1C(=O)NCC1CCN(c2ccc(S(=O)(=O)N3CCOCC3)cc2)CC1	0	15	-8	100*
O/N=C/c1ccc(-c2cc(Cl)ccc2Cl)o1	4	96*	-10	67*
OC[C@@H]1CCCN1Cc1cn(-c2ccccc2)nc1-c1ccc2c(c1)OCO2	1	20	-9	14
Cc1ccc(Cl)cc1-c1ccc(C=Nc2ccc(N3CCOCC3)cc2)o1	-1	41	-14	42
CCC1COC(c2cccn2Cc2ccccc2Cl)=N1 (centres undefined)	1	33	22	-5
COCCCNCC(O)C(F)(F)F (centres undefined)	3	31	-3	5
CCn1c(SCC(=O)NNC(=O)c2ccc(OC)cc2)nnc1-c1ccco1	0	-9	-2	-4
N#C/C(=C(/O)COC(=O)COc1cccc(Br)c1)c1nc2ccccc2[nH]1	nt	75*	nt	nt
